“And” between values parts separate entries of the source, which are not always exact repeats. Equal values may be shown once. Hit rate of the full screen: of about 5,500 compounds, about 2,000 (36%) were called active. About 18% were inconclusive and are not listed. No stated cut-off is given here; in the data, active means normalized growth mostly below about 0.91 (no sharp cut-off); inconclusive means no clear call, values can overlap the other calls; inactive means mostly above about 0.92. This is one part of the list.
Assay: chemical genetic growth profiling, strain panel (AID 1159580);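 further: tested at 20 µM; growth read once vehicle control cultures reached saturation at 30 °C; 1 = growth at the plate median or of vehicle wells; lower values mean less growth of the strain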
Details: S. cerevisiae deletion strains, growth OD

Measured: normalized growth

NC(N)=NCCCCN=C(N)N
inactive: locus YAL013W, strain DEP1, active compounds read low 0.997 | locus YAL021C, strain ccr4, active compounds read low 0.993 | locus YAL026C, strain drs2, active compounds read low 0.984 | locus YAL030W, strain snc1, active compounds read low 1 | locus YAL040C, strain CLN3, active compounds read low 1.01 | locus YBL061C, strain skt5, active compounds read low 1.01 | locus YBR009C, strain hhf1, active compounds read low 1.01 | locus YBR021W, strain FUR4, active compounds read low 1.04 | locus YBR023C, strain chs3, active compounds read low 1.01 | locus YBR171W, strain sec66, active compounds read low 0.986 | locus YBR229C, strain ROT2, active compounds read low 0.957 | locus YBR231C, strain swc5, active compounds read low 1 | locus YBR279W, strain paf1, active compounds read low 0.992 | locus YCL011C, strain gbp2, active compounds read low 1.01 | locus YCL016C, strain dcc1, active compounds read low 1.01 | locus YCL029C, strain bik1, active compounds read low 0.989 | locus YCL061C, strain MRC1, active compounds read low 1 | locus YCL069W, strain vba3, active compounds read low 0.984 | locus YCR088W, strain abp1, active compounds read low 1 | locus YDL005C, strain med2, active compounds read low 0.998 | locus YDL035C, strain GPR1, active compounds read low 0.985 | locus YDL040C, strain nat1, active compounds read low 1 | locus YDL074C, strain BRE1, active compounds read low 0.957 | locus YDL101C, strain DUN1, active compounds read low 0.953 | locus YDL134C, strain PPH21, active compounds read low 0.995 | locus YDL185W, strain tfp1, active compounds read low 0.968 | locus YDL192W, strain arf1, active compounds read low 0.992 | locus YDR001C, strain nth1, active compounds read low 1 | locus YDR069C, strain doa4, active compounds read low 0.999 | locus YDR101C, strain arx1, active compounds read low 1 | locus YDR137W, strain rgp1, active compounds read low 1.01 | locus YDR150W, strain NUM1, active compounds read low 0.983 | locus YDR159W, strain sac3, active compounds read low 1 | locus YDR162C, strain NBP2, active compounds read low 0.948 | locus YDR195W, strain ref2 0.984 | locus YDR297W, strain sur2, active compounds read low 0.999 | locus YDR318W, strain mcm21, active compounds read low 1.01 | locus YDR334W, strain swr1, active compounds read low 0.99 | locus YDR335W, strain msn5, active compounds read low 0.997 | locus YDR388W, active compounds read low 0.996 | locus YDR392W, strain spt3, active compounds read low 0.946 | locus YDR502C, strain sam2, active compounds read low 0.991 | locus YEL003W, strain gim4, active compounds read low 0.993 | locus YEL037C, strain rad23, active compounds read low 0.964 | locus YEL061C, strain CIN8 (second series), active compounds read low 0.991 | locus YEL061C, strain CIN8, active compounds read low 0.989 | locus YER002W, strain NOP16, active compounds read low 1 | locus YER015W, strain faa2, active compounds read low 0.997 | locus YER016W, strain bim1, active compounds read low 1 | locus YER110C, active compounds read low 0.99 | locus YER111C, strain swi4, active compounds read low 0.99 | locus YER155C, strain BEM2 (second series), active compounds read low 1.01 | locus YER155C, strain BEM2, active compounds read low 1 | locus YER167W, strain BCK2, active compounds read low 1.01 | locus YFR010W, strain ubp6, active compounds read low 0.98 | locus YGL078C, strain dbp3, active compounds read low 0.996 | locus YGL086W, strain mad1, active compounds read low 1.01 | locus YGL167C, strain pmr1, active compounds read low 1.01 | locus YGL173C, strain kem1, active compounds read low 0.995 | locus YGL227W, strain vid30, active compounds read low 1 | locus YGL240W, strain doc1, active compounds read low 1 | locus YGL248W, strain PDE1, active compounds read low 0.994 | locus YGL253W, strain hxk2, active compounds read low 1 | locus YGR078C, strain PAC10, active compounds read low 0.969 and 0.994 | locus YGR135W, strain pre9, active compounds read low 0.982 | locus YGR229C, strain SMI1, active compounds read low 0.999 | locus YGR252W, strain gcn5, active compounds read low 1.03 | locus YHR013C, strain ard1, active compounds read low 1 | locus YHR027C, strain rpn1, active compounds read low 1 | locus YHR030C, strain SLT2, active compounds read low 1 and 0.976 | locus YHR079C, strain IRE1 (second series), active compounds read low 1.01 | locus YHR079C, strain IRE1, active compounds read low 0.986 | locus YHR094C, strain hxt1, active compounds read low 1.01 | locus YHR129C, strain ARP1, active compounds read low 0.994 | locus YHR142W, strain chs7, active compounds read low 1 | locus YHR200W, strain rpn10, active compounds read low 1.01 | locus YIL066C, strain RNR3, active compounds read low 0.969 | locus YIL073C, strain SPO22, active compounds read low 1.03 | locus YIL125W, strain kgd1, active compounds read low 0.992 | locus YIR030C, strain dcg1, active compounds read low 0.993 | locus YJL092W, strain hpr5, active compounds read low 0.999 | locus YJL095W, strain BCK1 (second series), active compounds read low 1.01 | locus YJL095W, strain BCK1, active compounds read low 0.992 and 0.985 | locus YJL115W, strain asf1, active compounds read low 0.993 | locus YJL129C, strain trk1, active compounds read low 1.02 | locus YJL134W, strain LCB3, active compounds read low 0.989 | locus YJL154C, strain vps35, active compounds read low 0.992 | locus YJL164C, strain tpk1, active compounds read low 1.01 | locus YJL166W, strain qcr8, active compounds read low 1.01 | locus YJL168C, strain set2, active compounds read low 0.992 | locus YJL187C, strain SWE1 (second series), active compounds read low 0.969 | locus YJL187C, strain SWE1, active compounds read low 1.01 | locus YJR043C, strain POL32, active compounds read low 1.02 | locus YJR066W, strain TOR1, active compounds read low 0.99 | locus YJR075W, strain HOC1, active compounds read low 0.94
